Screens from PubChem BioAssay.
An excerpt weighted towards active compounds, which were near 3% of everything screened.
S16 F2sN tox: Cell viability qHTS assay in S16 Pmp22-F2sN cells; S16 Pmp22-F2sN Schwann cells viability, CellTiter-Glo, 24 h; Potency, µM (titrated, usually from 57.5 µM), for the others: top-dose activity change, negative = cytotoxicity, usual class: cytotoxic; 43,000 compounds, 0.48% hits; AID 1508642, 2021; further: potency means the concentration at half of the fitted maximal effect; on the % scale 0 is the no-effect control and ±100 the full control effect; nearly all actives have a fitted effect of over 65% in size
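Used to flag compounds lowering reporter output through toxicity, this quantitative HTS measures ATP-based CellTiter-Glo luminescence in S16 Pmp22-F2sN Schwann cells after 24 h compound exposure at 37C.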
SKOV3 invasion: Primary qHTS assay for Inhibitors of ovarian cancer metastasis using an organotypic tumor microenvironment (TME) model. SKOV3ip1-GFP adhesion/invasion on 3D omental model, fluorescence. Potency, µM (series often up to 45.8 µM), for the others: at the highest dose activity change, negative = inhibition, actives largely listed as inhibitors. 46,000 compounds, 0.1% hits;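 further: potency means the concentration at half of the fitted maximal effect; plate controls were DMSO wells for no effect and tomatine positive control wells for full effect; nearly all actives have a fitted effect of over 65% in size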
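qHTS, 4-pt dose (0.36-46 umol/L); SKOV3ip1-GFP, 1,200 cells/well, no FBS; primary omental fibroblast/mesothelial co-culture 48 h pre-grown; 2 h RT + 16 h 37 C; PBS wash, 4% PFA; GFP count 488/509 nm.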
p53null 32C kill: qHTS Screen for Compounds that Selectively Target Cancer Cells with p53 Mutations: Cytotoxicity of p53 Null Cells at the Permissive Temperature; 55,000 compounds, 0.62% hits; H1299-neo p53 null cells, ATP luminescence, 24 h, 32C; Potency, µM (highest dose often 46.1 µM), inactives show at the top dose activity change, negative = cytotoxicity, hits mostly cytotoxic;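 further: potency means the concentration at half of the fitted maximal effect; 0% = DMSO only and -100% = full killing by 100 µM tamoxifen; nearly all actives have a fitted effect of over 55% in size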
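Cells lacking p53 (H1299-neo) are plated at 600 per well and allowed to settle overnight at 37C. Test compounds (up to 46 uM) are added and held 24 hours at 32C, then ATP is quantified by luminescence.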
mTORC1 inh: Acumen qHTS Assay for Inhibitors of the mTORC1 Signaling Pathway in MEF (Tsc2-/-, p53-/-) Cells: Sytravon; Tsc2-/- p53-/- MEF, phospho-rpS6 immunofluorescence/PI, 24 h; Potency, µM (doses to about 38.3 µM), for the others: at the highest dose activity change, negative = inhibition, usual class: inhibitors; 44,000 compounds, 0.78% hits;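 further: potency means the concentration at half of the fitted maximal effect; plate controls were DMSO for no effect and rapamycin for full effect; nearly all actives have a fitted effect of over 50% in size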
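Plate MEFs (Tsc2-/-, p53-/-, empty vector) in DMEM/10% FBS; after 24 h add compound, incubate 24 h at 37 degree Celsius; fix in PFA/TX-100, block, stain phospho-rpS6 and 10 uM PI; scan at 488 nm; report % positive cells.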
p53null 39C kill: qHTS Screen for Compounds that Selectively Target Cancer Cells with p53 Mutations: Cytotoxicity of p53 Null Cells at the Nonpermissive Temperature | H1299 p53-null (neo) cells, 39C, ATPlite viability, 24 h | Potency, µM (titrated, usually from 46.1 µM), inactives show top-dose activity, negative = cell killing, hits mostly cytotoxic | 55,000 compounds, 0.97% hits;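 further: potency means the concentration at half of the fitted maximal effect; 0% = DMSO only and -100% = full killing by 100 µM tamoxifen; nearly all actives have a fitted effect of over 50% in size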
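Luminescent ATP signal reported cell survival after H1299 lines (neo, p53 null; or p53 A138V) received up to 46 uM compound and 24 hr incubation at 39C.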
PMP22 txn prim: Cell-based coincidence reporter assay to measure PMP22 gene transcription in S16 Pmp22-F2sN cells - Primary screen; S16 Pmp22-F2sN Schwann cells (luciferase reporters placed in the Pmp22 gene), FLuc/NLuc coincidence luminescence, 24 h; Potency, µM (top dose mostly 57.5 µM), for inactives: at the top dose activity change, negative = inhibition, usual class: inhibitors; 43,000 compounds, 2% hits; AID 1508649, 2021; active means clear falling dose curves in both reporters; inconclusive means both reporters move, but less clearly or upward; inactive means either reporter flat; the % is the NLuc reporter signal; further: potency means the concentration at half of the fitted maximal effect; on the % scale 0 is the no-effect control and ±100 the full control effect
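Transcriptional readout in edited S16(c9) cells: two luciferases reported from the Pmp22 locus, measured in turn after 24 h compound incubation.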
NLuc saturating: Biochemical NLuc saturation counterscreen for small molecule modulators of PMP22 gene expression - Nano-Glo assay; shares compounds with PMP22 txn prim; Secreted NLuc enzyme (filtered S16 cell medium), Nano-Glo luminescence; Potency, µM (titrated, usually from 57.5 µM), without a hit: top-dose activity change, negative = inhibition, hits mostly inhibitors; 690 compounds, 4% hits; further: potency means the concentration at half of the fitted maximal effect; on the % scale 0 is the no-effect control and ±100 the full control effect
NLuc Km counter: Biochemical coelenterazine-based NLuc counterscreen for small molecule modulators of PMP22 gene expression - Km assay; shares compounds with PMP22 txn prim; secreted NLuc enzyme, coelenterazine luminescence, Km conditions; Potency, µM (top dose mostly 57.5 µM), inactives show at the top dose activity change, negative = inhibition, hits mostly inhibitors; 690 compounds, 5% hits; AID 1508639, 2021; further: potency means the concentration at half of the fitted maximal effect; on the % scale 0 is the no-effect control and ±100 the full control effect
FLuc ctr PMP22: Biochemical FLuc counterscreen for small molecule modulators of PMP22 gene expression | 690 tested, under 10 active | purified P. pyralis FLuc, luminescence, 10 min | shares compounds with PMP22 txn prim | AID 1508640, 2021 | Potency, µM (titrated, usually from 57.5 µM), for inactives: at the highest dose activity, negative = inhibition, actives largely listed as inhibitors; further: % of control where 0% means no effect
Target sequence (P08659 whole entry, looked up): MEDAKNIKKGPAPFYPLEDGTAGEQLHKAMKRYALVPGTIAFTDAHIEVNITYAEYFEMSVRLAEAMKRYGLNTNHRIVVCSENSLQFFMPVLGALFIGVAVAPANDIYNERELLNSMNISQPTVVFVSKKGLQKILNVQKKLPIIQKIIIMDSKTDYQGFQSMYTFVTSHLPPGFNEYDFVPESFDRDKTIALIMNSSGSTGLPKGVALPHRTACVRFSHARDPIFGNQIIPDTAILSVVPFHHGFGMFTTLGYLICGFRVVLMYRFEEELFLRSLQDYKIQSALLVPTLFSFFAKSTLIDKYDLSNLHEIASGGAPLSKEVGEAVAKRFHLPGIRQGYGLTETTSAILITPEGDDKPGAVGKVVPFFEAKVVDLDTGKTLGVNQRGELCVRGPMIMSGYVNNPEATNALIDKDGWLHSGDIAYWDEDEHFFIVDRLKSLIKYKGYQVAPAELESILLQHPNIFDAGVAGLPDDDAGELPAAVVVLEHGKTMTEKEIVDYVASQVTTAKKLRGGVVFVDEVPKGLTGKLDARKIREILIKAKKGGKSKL
S16 viab conf: Cell viability qHTS assay in S16 Pmp22-F2sN cells - Confirmatory screen | 690 compounds, 7% hits | AID 1508641, 2021 | S16 Schwann cells viability, CellTiter-Glo ATP luminescence, 24 h | Potency, µM (highest dose often 57.5 µM), for the others: at the top dose activity change, negative = viability loss, most hits filed as cytotoxic | shares compounds with PMP22 txn prim; further: potency means the concentration at half of the fitted maximal effect; on the % scale 0 is the no-effect control and ±100 the full control effect
PMP22 txn cnf: Cell-based coincidence reporter assay to measure PMP22 gene transcription in S16 Pmp22-F2sN cells - Confirmatory screen; Potency, µM (series often up to 57.5 µM), without a hit: top-dose activity change, negative = inhibition, actives largely listed as inhibitors; shares compounds with PMP22 txn prim; S16 Schwann cells Pmp22-F2sN, dual luciferase, 24 h; 690 compounds, 22% hits; active means clear falling dose curves in both reporters; inconclusive means both reporters move, but less clearly or upward; inactive means either reporter flat; the % is the FLuc reporter signal; further: potency means the concentration at half of the fitted maximal effect
PMP22 HiBiT cnf: Cell-based HiBiT reporter assay to measure PMP22 protein expression in S16 Pmp22-HiBiT cells - Confirmatory screen. shares compounds with PMP22 txn prim. S16 Schwann cells Pmp22-HiBiT, luminescence, 48 h. Potency, µM (top dose mostly 27.9 µM), for the others: at the top dose activity change, negative = inhibition, usual class: inhibitors. 95 tested, under 10 active
Target sequence (P25094 whole entry, looked up): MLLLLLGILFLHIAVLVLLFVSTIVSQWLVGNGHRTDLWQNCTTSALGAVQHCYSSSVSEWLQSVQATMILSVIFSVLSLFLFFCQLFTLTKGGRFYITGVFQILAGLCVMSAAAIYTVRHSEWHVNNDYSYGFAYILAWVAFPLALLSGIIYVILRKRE
* = called active by the depositor. Unless noted, the call rests on the fitted dose curve; in most records, active means well fitted curve in the direction sought with a large enough effect; inconclusive means small, poorly fitted or top-dose-only effect, or another doubt; inactive means no such curve, though single readings can be large; an effect the other way counts as inactive or inconclusive.

Results for Cc1ccc(Nc2cc(C(=O)NC3CCCC3)c3ccccc3n2)cc1C ?
S16 F2sN tox: -8%; SKOV3 invasion: -11%; p53null 32C kill: -2%; mTORC1 inh: -13%; p53null 39C kill: -15%; PMP22 txn prim: 2.8µM*; NLuc saturating: 2%; NLuc Km counter: 1%; FLuc ctr PMP22: inconclusive; S16 viab conf: 9%; PMP22 txn cnf: -11%

How did COc1ccc(CNc2ncnc3c2cnn3-c2ccc(C)c(C)c2)cc1 do in these assays?
S16 F2sN tox: 2%; SKOV3 invasion: inactive; p53null 32C kill: 0%; mTORC1 inh: 0%; p53null 39C kill: 15%; PMP22 txn prim: inconclusive

What do the screens show for `Cn1c(Nc2ccc(C(F)(F)F)cc2)nc2cc(Oc3ccnc(-c4ncc(C(F)(F)F)[nH]4)c3)ccc21`?
SKOV3 invasion: 29%

What do the screens show for `Cc1c(C(=O)OC2CCC(C)CC2)[nH]c2c1C(=O)CC(c1ccccc1Cl)C2` (centres undefined)?
S16 F2sN tox: -28%; SKOV3 invasion: inactive; p53null 32C kill: 29%; mTORC1 inh: inconclusive; p53null 39C kill: 38%; PMP22 txn prim: 10µM*; NLuc saturating: inconclusive; NLuc Km counter: -5%; FLuc ctr PMP22: 6%; S16 viab conf: 10%; PMP22 txn cnf: -23%

What do the screens show for `Cc1ccc(S(=O)(=O)c2nnn3c2nc(N2CCOCC2)c2sccc23)cc1C`?
S16 F2sN tox: -8%; SKOV3 invasion: 4%; p53null 32C kill: -5%; mTORC1 inh: -9%; p53null 39C kill: -13%; PMP22 txn prim: 13µM*; NLuc saturating: inconclusive; NLuc Km counter: 0%; FLuc ctr PMP22: -9%; S16 viab conf: 1%; PMP22 txn cnf: -45%

Results for Cc1ccc(C)c(NC(=O)C2CCCN(S(=O)(=O)c3c(C)noc3/C=C/N(C)C)C2)c1 (centres undefined) ?
S16 F2sN tox: 3%; SKOV3 invasion: -17%; p53null 32C kill: 43%; mTORC1 inh: -26%; p53null 39C kill: 23%; PMP22 txn prim: inconclusive; NLuc saturating: inconclusive; NLuc Km counter: inconclusive; FLuc ctr PMP22: 3%; S16 viab conf: -6%; PMP22 txn cnf: -5%

What do the screens show for `CC(Oc1ccccc1)C(=O)Nc1ccccc1C(=O)OCc1cc(=O)n2nc(C3CC3)sc2n1` (centres undefined)?
S16 F2sN tox: 8%; SKOV3 invasion: 1%; p53null 32C kill: -6%; mTORC1 inh: 21%; p53null 39C kill: 3%; PMP22 txn prim: 6.5µM*; NLuc saturating: -10%; NLuc Km counter: -3%; FLuc ctr PMP22: -14%; S16 viab conf: 5%; PMP22 txn cnf: -11%

How did O=C(CSc1nc2c(sc3ccccc32)c(=O)n1CCCC(=O)NC1CCCC1)Nc1ccc(F)cc1 do in these assays?
S16 F2sN tox: inconclusive; SKOV3 invasion: inactive; p53null 32C kill: -8%; mTORC1 inh: -1%; p53null 39C kill: -4%; PMP22 txn prim: inconclusive; NLuc saturating: -13%; NLuc Km counter: 12%; FLuc ctr PMP22: -15%; S16 viab conf: -31%; PMP22 txn cnf: 11µM*

How did COc1cc(NC(=O)CSc2c3c(nc4ccccc24)CCC3)cc(OC)c1OC do in these assays?
S16 F2sN tox: 30%; SKOV3 invasion: -10%; p53null 32C kill: 0%; mTORC1 inh: inconclusive; p53null 39C kill: 3%; PMP22 txn prim: inconclusive

Results for CN[C@@H](C)C(=O)N[C@H]1CCCC[C@H]2CC[C@@H](C(=O)N[C@@H](c3ccccc3)c3cn(CCCCc4ccc(CCCCn5cc([C@@H](NC(=O)[C@@H]6CC[C@@H]7CCCC[C@H](NC(=O)[C@H](C)NC)C(=O)N76)c6ccccc6)nn5)cc4)nn3)N2C1=O ?
SKOV3 invasion: 14%

What do the screens show for `Cc1ccc2[nH]c(CSc3nnc(COc4ccccc4C)n3C)cc(=O)c2c1`?
S16 F2sN tox: inconclusive; SKOV3 invasion: inactive; p53null 32C kill: -7%; mTORC1 inh: -14%; p53null 39C kill: 25%; PMP22 txn prim: 13µM*; NLuc saturating: inconclusive; NLuc Km counter: inconclusive; FLuc ctr PMP22: -7%; S16 viab conf: inconclusive; PMP22 txn cnf: -23%

What do the screens show for `Cc1ccc(-n2c(=O)c3ccc(C(=O)NCc4ccccc4Cl)cc3n(Cc3ccccc3F)c2=O)cc1`?
S16 F2sN tox: -4%; SKOV3 invasion: -9%; p53null 32C kill: 5%; mTORC1 inh: -1%; p53null 39C kill: -3%; PMP22 txn prim: 0%
